Bioassay records (PubChem)
The list is not random: actives were taken first. Their share in the collection is about 19%.
Gal4-VP16 FLuc – counter-screen for ROR gamma inhibitors: Gal4-VP16 reporter; Potency, µM (series often up to 53.6 µM), for the others: at the top dose activity, negative = inhibition, usual class: inhibitors; Drosophila S2 Gal4-VP16 UAS-luciferase, luminescence, 20 h; 310,000 tested, 3.5% active;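 note: Gal4-VP16 expression switched on by copper sulfate through the metallothionein promoter; nearly all actives have a fitted effect of over 50% in size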
TDP1 inh – blocks human tyrosyl-DNA phosphodiesterase 1 | recombinant TDP1, AlphaScreen DNA substrate cleavage | Potency, µM (doses to about 130 µM), inactives show at the top dose activity change, negative = inhibition, most hits filed as inhibitors | 350,000 tested, 0.28% active | AID 485290; note: nearly all actives have a fitted effect of over 40% in size
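Recombinant E. coli-expressed Tdp1 (1 nM) preincubated with compound 15 min at RT, then 5'-biotin/3'-phosphotyrosine-FITC DNA substrate (15 nM) added for 5 min. AlphaScreen beads (10 ug/ml) added, 10 min RT; tyrosine-FITC cleavage read as signal loss.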
RORg inh – inhibitors of mouse ROR gamma transcriptional activity; 310,000 tested, 5.4% active; Drosophila S2 Gal4-RORgamma UAS-luciferase reporter, 20 h; AID 2551; Potency, µM (top dose mostly 53.6 µM), for inactives: top-dose activity change, negative = inhibition, most hits filed as inhibitors; P51450; note: nearly all actives have a fitted effect of over 60% in size
Target sequence (P51450 whole entry, looked up, the tested form may be a part): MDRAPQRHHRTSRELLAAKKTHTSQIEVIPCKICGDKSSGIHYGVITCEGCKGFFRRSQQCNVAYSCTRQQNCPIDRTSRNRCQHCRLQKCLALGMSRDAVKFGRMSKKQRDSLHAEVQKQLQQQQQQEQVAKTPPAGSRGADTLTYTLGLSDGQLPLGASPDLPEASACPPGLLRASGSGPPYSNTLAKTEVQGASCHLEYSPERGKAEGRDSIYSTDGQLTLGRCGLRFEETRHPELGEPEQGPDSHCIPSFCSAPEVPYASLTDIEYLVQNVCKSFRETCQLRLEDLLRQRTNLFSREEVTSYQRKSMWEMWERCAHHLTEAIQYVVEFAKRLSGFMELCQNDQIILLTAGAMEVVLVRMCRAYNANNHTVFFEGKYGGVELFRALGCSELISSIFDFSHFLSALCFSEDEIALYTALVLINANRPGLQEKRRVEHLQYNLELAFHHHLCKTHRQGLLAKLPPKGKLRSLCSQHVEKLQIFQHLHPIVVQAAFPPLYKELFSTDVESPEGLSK
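Compounds are pin-transferred onto Drosophila Schneider cells expressing a copper-inducible Gal4–ROR gamma transactivation domain fusion. After 1 hr, copper sulfate is added to 700 uM final; luciferase is read 20 hr later.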
TDP1 cell noCPT – qHTS for Inhibitors of human tyrosyl-DNA phosphodiesterase 1 (TDP1): qHTS in cells in absence of CPT; DT40 Tdp1-/- hTDP1 cells, no CPT, ATP luminescence, 48 h; Potency, µM (top dose mostly 46.2 µM), inactives show at the highest dose activity change, negative = growth inhibition, most hits filed as inhibitors; 420,000 tested, 15% active; AID 686978, 2013; note: nearly all actives have a fitted effect of over 55% in size
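DT40 Tdp1-/-;hTDP1 cells, no CPT (DMSO vehicle only), 400 cells/well; compounds pin-transferred; ≥48 hr, 37 °C; CellTiter-Glo 30 min RT dark, luminescence read.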
DT40 TDP1 CPT – growth inhibition of DT40 Tdp1-/-;hTDP1 cells with camptothecin (screen for TDP1 inhibitors) | chicken DT40 Tdp1-/-;hTDP1 cells + 20 nM CPT, ATP luminescence, 48 h | Potency, µM (titrated, usually from 46.2 µM), without a hit: at the highest dose activity change, negative = growth inhibition, usual class: inhibitors | 420,000 tested, 12% active; note: nearly all actives have a fitted effect of over 55% in size
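Chicken DT40 Tdp1-/- cells complemented with human TDP1, 400 cells/well, exposed to compounds plus 20 nM camptothecin for at least 48 h at 37 C; viability read as ATP content by CellTiter-Glo luminescence.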
* hit, by the source's call; ? = inconclusive; nt = not tested or not shown; [ ] = dose if it differs, or a comment. Calls come from the whole dose curve; as a rule, active = well fitted curve in the direction sought with a large enough effect; inconclusive = small, poorly fitted or top-dose-only effect, or another doubt; inactive = no such curve, though single readings can be large; an effect the other way counts as inactive or inconclusive. % is set by controls: 0 for no effect and ±100 for the full control effect; potency is the fitted concentration of half-maximal effect.

SMILES	Gal4-VP16 FLuc	TDP1 inh	RORg inh	TDP1 cell noCPT	DT40 TDP1 CPT
COc1ccc(-c2n[nH]c3c2CN(C(=O)c2ccc(OC)c(OC)c2)CC3)cc1	5%	6%	-18%	8.2µM*	8.2µM*
COc1ccccc1NC(=O)/C(C#N)=C/c1ccncc1	2.5µM*	2%	?	3%	-23%
O=C(NC1CCCC1)c1cc(Nc2cccc(C(F)(F)F)c2)nc2ccccc12	nt	-4%	nt	?	?
CCOC(=O)c1c(NC(=O)c2ccccc2Br)sc2c1CCc1ccccc1-2	-3%	nt	0%	18µM*	?
CCCCNC1C(CC)C(CCC)C(C#N)(C#N)C1(C#N)C#N (configuration not stated)	?	6%	?	8.2µM*	13µM*
CCN(CC)C(=O)CN1C(=O)/C(=C/c2ccccc2)SC1=S	?	nt	33%	15µM*	18µM*
Cc1cc(C(=O)COC(=O)c2ccccc2NCCO)c(C)n1CC1CCCO1 (configuration not stated)	1.6µM*	8%	0.79µM*	15µM*	?
O=C(c1cc([N+](=O)[O-])ccc1N1CCOCC1)N1CCCCC1	-8%	4%	-10%	1%	0%
COc1ccccc1NC(=O)Cn1c(=O)n(CCc2c[nH]c3ccccc23)c(=O)c2cccnc21	2%	0%	16%	-62%	?
CC(=O)Nc1cccc(C(=O)/C=C/c2ccc(Br)cc2)c1	?	0%	?	4.6µM*	3.3µM*
COc1cccc(C2CC(c3ccccc3)=NN2S(=O)(=O)c2ccc(C)cc2)c1OC (configuration not stated)	-9%	5%	2%	?	?
CCCC(C(=O)NC1CCCCC1)N(CC1CCCO1)C(=O)CNS(=O)(=O)c1ccc(F)cc1 (configuration not stated)	-3%	0%	34%	?	-24%
CCOc1ccc(CCNC(=O)COC(=O)c2[nH]c(C)c(C(C)=O)c2C)cc1OCC	nt	nt	nt	21µM*	?
CN1CCN(C(=O)C2CCCN(S(=O)(=O)c3ccccc3)C2)CC1 (configuration not stated)	-2%	0%	-2%	0%	-3%
O=C(Nc1nnc(-c2ccc3c(c2)OCCO3)o1)c1ccc(Cc2ccccc2)cc1	7.1µM*	9%	5.6µM*	?	?
COc1ccc(CC(=O)N2CCC(C)(C(=O)NS(=O)(=O)C3CC3)C2)cc1OC (configuration not stated)	nt	nt	nt	-12%	2%
Cc1ccc(C)c(NC(=O)CSc2nccn2-c2cccc(C)c2C)c1	nt	7%	nt	21µM*	18µM*
Cc1cccc(NC(=S)Nc2ccccn2)c1	6.3µM*	1%	0.5µM*	8.2µM*	?
Cc1nn(CC(=O)N2c3ccccc3NC(=O)C2(C)C)c(C)c1[N+](=O)[O-]	-1%	3%	23%	?	-10%
Oc1ccccc1C1OCC2(CO1)COC(c1ccccc1O)OC2 (configuration not stated)	-11%	0%	20%	-6%	?
Cn1c(=O)c2[nH]c(NN=Cc3ccc(F)cc3)nc2n(C)c1=O	nt	nt	nt	?	-12%
Cc1ccc(-c2nc(C=Nc3ccccc3)c(O)o2)cc1	-12%	0%	-28%	-27%	-15%
COc1ccc(Cl)cc1NC(=O)CSc1nc(Nc2ccccc2)nc(N2CCOCC2)n1	-1%	3%	12%	18µM*	?
CC(=O)N(C)c1ccc(NC(=O)Nc2ccc(C)cc2)cc1	?	-6%	-20%	19%	-25%
CCN1CCN(Cc2ccc(NC(=O)c3ccc(C)c(/C=C/c4cnc(Nc5cc(N6CCNCC6)nc(C)n5)cn4)c3)cc2C(F)(F)F)CC1	?	nt	?	15µM*	3.3µM*
SMILES	Gal4-VP16 FLuc	TDP1 inh	RORg inh	TDP1 cell noCPT	DT40 TDP1 CPT
O=C(c1ccoc1)N1CCN(c2cc(-c3ccccc3)nc3cc(-c4ccccc4)nn23)CC1	nt	nt	nt	16µM*	18µM*
CCOc1ccc(-c2cc(NC(=O)c3c(F)cccc3F)c(C(=O)OC)s2)cc1	nt	0%	nt	-3%	-7%
Cc1ccc(/C=N/NC(=O)c2cccc(S(=O)(=O)Nc3ccccc3Cl)c2)o1	?	8%	13µM*	-9%	-6%
CC1(C)CC(CCNS(=O)(=O)c2ccccc2)(c2ccccc2)CCO1 (configuration not stated)	?	5%	23%	?	?
CN(C)CCN(Cc1cc2cc3c(cc2[nH]c1=O)OCO3)C(=S)NCc1ccco1	-12%	0%	-5%	-23%	-26%
CCNC(=O)c1ccc(CSc2nc3cccnc3n2Cc2ccc(OC)cc2)cc1	nt	-2%	nt	?	?
COC(=O)CN(C(=S)Nc1ccc(F)cc1)C1CC(=O)N(c2ccc(OC)cc2)C1=O (configuration not stated)	5%	1%	-1%	-24%	?
Cn1nnnc1SCC(=O)Nc1ccc(Cl)c(S(=O)(=O)N2CCOCC2)c1	-12%	5%	9%	-12%	-2%
CCc1ccc(NC(=O)c2cc(S(=O)(=O)N3CCCCC3)c[nH]2)cc1	nt	0%	nt	nt	nt
C=CCOc1ccc(C(=O)Nc2ccccc2C(=O)NCc2cccnc2)cc1	4%	nt	4%	8.2µM*	6.5µM*
Cc1ccccc1-c1cc(C(=O)O)n(CC2CC(c3cccnc3)=NO2)n1 (configuration not stated)	nt	3%	nt	20%	17%
CC[N+]1(CC(=O)c2ccc(I)cc2)CCCCC1	nt	nt	nt	-20%	?
CS(=O)(=O)c1ncc(Cl)c(C(=O)N(Cc2ccc(Cl)cc2)Cc2ccco2)n1	nt	5%	nt	1.3µM*	0.65µM*
O=C(Nc1ccc([N+](=O)[O-])cc1Cl)c1cc(Br)ccc1O	nt	4%	nt	0.45µM*	0.79µM*
C[C@@H](C(=O)Nc1ccc2ccccc2c1)[C@@H]1C[C@@]1(C)[C@@H](NS(=O)(=O)c1ccc(-c2ccccc2)cc1)c1ccccc1	1%	7%	-12%	nt	nt
Cc1nc(SCC(=O)Nc2ccc(Cl)cc2C(F)(F)F)[nH]c(=O)c1Cc1ccccc1	nt	-2%	nt	-25%	-23%
CCOc1cc(N2CCOCC2)c(OCC)cc1NC(=O)c1cccc(S(=O)(=O)N2CCOCC2)c1	nt	0%	nt	?	-25%
CCCCCCc1cc2cc(C(=O)Nc3ccccc3OC)c(=O)oc2cc1O	2%	-2%	-8%[10 µM]	16µM*	16µM*
CC(C)(CO)Nc1nc(N2CCCC2)nc(N2CCCC2)n1	2%	2%	32%	21µM*	?
O=C(C[C@H]1C[C@H](C(=O)N2CCOCC2)[C@@]2(CCC3CCCC3)c3[nH]c4cc(-c5ccco5)ccc4c3CCN2C1=O)NCc1ccco1	nt	-6%[56.1 µM]	nt	16µM*	?
CCOC(=O)C1CCN(C(=O)Nc2ccc3nc(-c4ccco4)c(-c4ccco4)nc3c2)CC1	29%	35µM*	?	18µM*	?
